ChEMBL document CHEMBL4888484, “Replenishing the malaria drug discovery pipeline: Screening and hit evaluation of the MMV Hit Generation Library 1 (HGL1) against asexual blood stage Plasmodium falciparum ,using a nano luciferase reporter read-out” (2022)
Screen size: about 150,000 compounds; about 540 (0.36%) showed an effect of 50% or more. The list comes from a sample in which strong results are over-represented; it also holds similar structures and randomly drawn compounds.

tested on: Plasmodium falciparum; test: Primary screen in NF54 nanoGlo assay, in single point, at 2uM, 72h; a lower Z score goes with more inhibition; type: functional, Erythrocyte; conditions: timepoint 72 hour

Q: Which “% Inhibition” value does the source give for `CN1CCN(c2nc3c(c(Oc4cccc(F)c4)n2)CN(S(=O)(=O)c2cccc(Cl)c2)CC3)CC1` here?
A: -5%

Q: What about the Z score of the same compound?
A: 0.66

Q: For `O=C(c1n[nH]c2c1CCCCCC2)N1CCC(c2nc(C3CCOCC3)no2)CC1`, which “% Inhibition” value is on record?
A: -3%

Q: And the Z score?
A: 0.4

Q: For `CN1CCN(c2cc(N3CCN(C(=O)Cc4ccccc4)CC3)ncn2)CC1`, which “% Inhibition” value is on record?
A: -10%

Q: And the Z score?
A: 0.91

Q: What does the source list for `OC[C@H]1CCCN(CCNc2ccc3cc(Cl)ccc3n2)C1`?
A: % Inhibition: 12%; Z score: -1.36

Q: How did the “% Inhibition” value turn out when `CC(CN1CCC(N2CCOCC2)C1)c1cccc(Cl)c1` (stereo not drawn) was run?
A: 5%

Q: And the Z score?
A: -0.64

Q: Which “% Inhibition” value does the source give for `COC(=O)Nc1nc(-c2ccccc2)c(-c2nc3ccccc3c(=O)n2-c2ccc(OC)cc2)s1` here?
A: 51%

Q: And the Z score?
A: -6.56

Q: Which “% Inhibition” value does the source give for `CC(C)Cn1cccc(C(=O)Nc2cn(C)nc2-c2ccco2)c1=O` here?
A: -9%

Q: And the Z score?
A: 1.12

Q: Which “% Inhibition” value does the source give for `COC(C)[C@H](C)NCC(C)c1ccccc1` (stereo partly drawn) here?
A: 73%

Q: And the Z score?
A: 1.55

Q: How did the “% Inhibition” value turn out when `COc1ccc(-c2nccn3cc(C(=O)N4CCCC4)nc23)cc1` was run?
A: 26%

Q: And the Z score?
A: -2.95

Q: Which “% Inhibition” value does the source give for `CC[C@@H](c1ccccn1)n1cc(-c2cc(CN(C)C)cs2)nn1` here?
A: -6%

Q: What about the Z score of the same compound?
A: 0.72

Q: How did the “% Inhibition” value turn out when `CN1CCC(N(C)CC(NCC2CCC=CO2)c2ccccc2)CC1` (stereo not drawn) was run?
A: -4%

Q: And the Z score?
A: 0.49

Q: For `O=C(c1nnn(-c2ccccc2Cl)c1-c1cccnc1)N1CCC(Cc2ccccc2)CC1`, which “% Inhibition” value is on record?
A: 40%

Q: And the Z score?
A: -5.19

Q: With `Cc1ccn2c(CN3CCN([C@H]4CCN(Cc5ccccc5)C4)CC3)c(C)nc2c1` as the compound, how does the “% Inhibition” value read?
A: 57%

Q: And the Z score?
A: -7.67

Q: For `COc1ccc(-c2nn3c(N4CCN(C)CC4)cc(C)nc3c2C)cc1OC`, which “% Inhibition” value is on record?
A: -11%

Q: And the Z score?
A: 2.19

Q: With `COc1ccc(NC(=O)[C@H](NC(=O)Cc2c[nH]c3ccccc23)c2ccc(C)cc2)cc1` as the compound, how does the “% Inhibition” value read?
A: -9%

Q: What about the Z score of the same compound?
A: 1.46

Q: For `O=C(COc1ccc(Br)cc1)Nc1ccc2c(c1)OCCCO2`, which “% Inhibition” value is on record?
A: -9%

Q: And the Z score?
A: 0.79

Q: With `Cc1cccc2c1OCC[C@@H]2NCc1cnn(C(C)C)c1` as the compound, how does the “% Inhibition” value read?
A: 0%

Q: What about the Z score of the same compound?
A: 0

Q: What does the source list for `O=C1c2cc(Nc3ccccc3)c3c4c(cc(Nc5ccccc5)c(c24)C(=O)N1c1ccccc1)C(=O)N(c1ccccc1)C3=O`?
A: % Inhibition: 3%; Z score: -0.42

Q: Which results are given for `COC(=O)[C@H](CN)Oc1ccc(F)cc1`?
A: % Inhibition: 2%; Z score: -0.27

Q: Which results are given for `CC(C)C(=O)N1CCN(c2ccc(Br)cc2)C(=O)[C@@H]1C`?
A: % Inhibition: -12%; Z score: 1.14

Q: For `O=C(Cn1nnc2ccccc21)N(Cc1cccnc1)C1(C(=O)Nc2ccc3c(c2)OCO3)CCCCC1`, which “% Inhibition” value is on record?
A: 36%

Q: What about the Z score of the same compound?
A: -0.52

Q: What does the source list for `Cc1ccc(C(=O)N(Cc2cccc(F)c2)c2ccc(CC(=O)N[C@@H](C)c3ccccc3)cc2)cc1`?
A: % Inhibition: 74%; Z score: -8.26

Q: Which “% Inhibition” value does the source give for `Cc1ccc2c(c1)c1c(n2CCc2ccncc2)CCCN(C)C1` here?
A: 4%

Q: What about the Z score of the same compound?
A: -0.46

Q: For `CN(C)c1nc(N)cc(-c2cccc3cccnc23)n1`, which “% Inhibition” value is on record?
A: 57%

Q: And the Z score?
A: -7.96

Q: `CCn1cc(-c2cc(O)cc(CC[C@H]3CCCCN3)c2)c(C)n1` was tested. Which “% Inhibition” value did it give?
A: 3%

Q: What about the Z score of the same compound?
A: -0.45

Q: With `O=C(c1cnnn1-c1cccc(F)c1)N1CCCC12CCC2` as the compound, how does the “% Inhibition” value read?
A: -1%

Q: What about the Z score of the same compound?
A: 0.15

Q: Which “% Inhibition” value does the source give for `CN(CCCn1ccnc1)C(=O)c1ccnc(N(C)C)c1` here?
A: -12%

Q: What about the Z score of the same compound?
A: 1.13

Q: Which “% Inhibition” value does the source give for `COc1ccc(-c2cc(C(F)(F)F)nc(-n3nc(-c4cccc(OC)c4)c(Cl)c3-c3cccc(OC)c3)n2)cc1` here?
A: 91%

Q: What about the Z score of the same compound?
A: -10.21

Q: `Clc1ccc(-c2cn3c(nc4ccccc43)c(-c3ccccc3)n2)cc1` was tested. Which “% Inhibition” value did it give?
A: -43%

Q: And the Z score?
A: 5.09

Q: With `Nc1cc(-c2cc(O)cc(CC[C@H]3CCCCN3)c2)ccn1` as the compound, how does the “% Inhibition” value read?
A: 9%

Q: And the Z score?
A: -1.53

Q: `CC1CC(C(=O)NCCCn2cn[nH]c2=O)CC(C)(C)C1` (stereo not drawn) was tested. Which “% Inhibition” value did it give?
A: 0%

Q: And the Z score?
A: 0.05

Q: What does the source list for `Cc1cc(F)cc(NC(=O)N2CCCN(C(=O)C(F)(F)F)CC2)c1`?
A: % Inhibition: -11%; Z score: 1.45

Q: What does the source list for `CC(CCc1cccn1C)NC(=O)NC1CCN(c2cnn(C)c2)C1` (stereo not drawn)?
A: % Inhibition: -1%; Z score: 0.08

Q: How did the “% Inhibition” value turn out when `O=C(Nc1cc(C(F)(F)F)ccc1N1CCOCC1)c1nn(-c2ccccc2)c(=O)c2ccccc12` was run?
A: -15%

Q: What about the Z score of the same compound?
A: 2.63

Q: What does the source list for `O=C1CCN(Cc2cc3cc4c(cc3nc2-c2ccc(Cl)cc2)OCO4)CCN1`?
A: % Inhibition: 2%; Z score: -0.18

Q: Which “% Inhibition” value does the source give for `CC(=O)Nc1c(-c2ccc(C)cc2)c(C)nn1-c1ccc(C(=O)Nc2cc(C)ccn2)cc1` here?
A: 59%

Q: What about the Z score of the same compound?
A: -6.89

Q: Which results are given for `O=C(c1cnc2ccsc2c1)N1CC2(CCCCC2)C1`?
A: % Inhibition: -15%; Z score: 2.61

Q: What does the source list for `CN1CCN(C2(CNC(=O)Nc3ccccc3C(F)(F)F)CCCC2)CC1`?
A: % Inhibition: -2%; Z score: 0.33

Q: `CCOc1ccc([C@@]2(O)CN3C=CC=CC3=[N+]2c2ccccc2)cc1` was tested. Which “% Inhibition” value did it give?
A: -39%

Q: What about the Z score of the same compound?
A: 4.59

Q: Which “% Inhibition” value does the source give for `Cc1cc(=O)[nH]c(-n2nc(C3CC3)cc2NC(=O)C(C)(C)Oc2ccc(Cl)cc2)n1` here?
A: 84%

Q: What about the Z score of the same compound?
A: -15.44

Q: Which results are given for `Cc1cccc2c(-c3cccc(C(N)=O)n3)c[nH]c12`?
A: % Inhibition: -6%; Z score: 1.19

Q: With `COCC(O)CN1CCCC(C(C)C)CC1` (stereo not drawn) as the compound, how does the “% Inhibition” value read?
A: -5%

Q: What about the Z score of the same compound?
A: 0.7

Q: Which results are given for `CN(CCO)C[C@@H]1CN(C(=O)C2(c3ccccc3)CCCC2)C[C@@H]1CO`?
A: % Inhibition: -27%; Z score: 2.7

Q: What does the source list for `O=C1C[C@@H](C(=O)N2CC(Cc3ccoc3)C2)NC(=O)N1`?
A: % Inhibition: -12%; Z score: 1.39

Q: With `O=C(Nc1cccc(CNc2nc3ccccc3o2)c1)c1ccccn1` as the compound, how does the “% Inhibition” value read?
A: -13%

Q: And the Z score?
A: 1.61

Q: Which “% Inhibition” value does the source give for `CCc1nnc(-c2[nH]c(C)c(S(=O)(=O)Nc3cccc(Cl)c3)c2C)o1` here?
A: -5%

Q: What about the Z score of the same compound?
A: 0.66

Q: Which “% Inhibition” value does the source give for `O=C(c1ccccc1Oc1ccccc1)N1CCO[C@]2(CNCCOC2)C1` here?
A: 5%

Q: And the Z score?
A: -0.96

Q: What does the source list for `COc1ccc(-c2ccnc(N[C@H]3CCN(C4CCOCC4)C3=O)n2)cc1`?
A: % Inhibition: -13%; Z score: 2.48

Q: Which results are given for `CCn1c(-c2cc(NC(=O)c3ccncc3)[nH]n2)cc2ccc(OC)cc21`?
A: % Inhibition: 34%; Z score: -3.83

Q: How did the “% Inhibition” value turn out when `CNc1nc(Nc2ccc3c(c2)OCCO3)nc2ccccc12` was run?
A: 89%

Q: And the Z score?
A: -16.08

Q: With `CCC(C)CS(=O)(=O)NC(C)C1CC1` (stereo not drawn) as the compound, how does the “% Inhibition” value read?
A: -4%

Q: And the Z score?
A: 0.39

Q: Which results are given for `O=C1NC(=O)[C@@H]2CN(S(=O)(=O)c3cc(F)cc(Cl)c3)C[C@H]12`?
A: % Inhibition: 37%; Z score: 0.7

Q: Which “% Inhibition” value does the source give for `Cc1nc2cc(NC(=O)c3ccccn3)ccc2o1` here?
A: 11%

Q: And the Z score?
A: -1.99

Q: Which results are given for `CC(C)c1cc(-c2nc(-c3ccccn3)no2)[nH]n1`?
A: % Inhibition: -11%; Z score: 1.24
